What follows are compounds tested on Plasmodium falciparum (assay: GSK_TCMDC: Inhibition of Plasmodium falciparum 3D7 in whole red blood cells, using parasite LDH activity as an index of growth. Test compounds present at 2uM).
Type: functional

| Structure (SMILES) | Inhibition |
| --- | --- |
| CC(=O)NCCNc1nccc(N2CCc3ncnc(Nc4ccc(OCc5ccccn5)c(Cl)c4)c3C2)n1 | 99% |
| CN(C)S(=O)(=O)c1ccc(N2C(=O)C3C(C2=O)C2(c4ccccc4)C(=O)C3(c3ccccc3)C(c3ccccc3)=C2c2ccccc2)cc1 (stereo not drawn) | 92% |
| Cc1nc(C)c(-c2ccc(Oc3ccc(Cl)cc3)c(Cl)c2)c(O)c1Br | 97% |

What follows are compounds tested on Plasmodium falciparum (assay: GSK_TCMDC: Inhibition of Plasmodium falciparum Dd2 in whole red blood cells, using parasite LDH activity as an index of growth. Test compounds present at 2uM).
Type: functional

| Structure (SMILES) | Inhibition |
| --- | --- |
| CNC(=O)c1cnc(Nc2ccc(OCC(O)CN(C)C)cc2)nc1Nc1cccc([N+](=O)[O-])c1.O=C(O)C(F)(F)F (stereo not drawn) | 94% |
| O=C(/C=C/c1ccc(Cl)c(Cl)c1)NCCCCCN1CC[C@H](NC(=O)c2sc3ccccc3c2Cl)C1 | 3% |
| COc1ccc2nccc(N3CCC(CCNCc4ccc5c(n4)NC(=O)CO5)CC3)c2c1.Cl | 50% |
| CCc1cn(CCS(C)(=O)=O)c2ccc(C(=O)N[C@@H](Cc3ccccc3)[C@H](O)CNC(C)(C)CCCC(C)C)cc12.O=CO | 96% |
| Cc1[nH]c2ccc(O)cc2c1C1CCN(CCCCCNC(=O)/C=C/c2ccc(Cl)c(Cl)c2)CC1 | 1% |
| O=C(c1cccc(-c2noc(C(F)(F)F)n2)c1)N1CCN(c2ccncc2)CC1 | 56% |
| O=C(O)C(F)(F)F.c1ccc(CN2CCC(NCc3ccccc3-c3ccc(CNCc4ccc5c(c4)OCO5)cc3)CC2)cc1 | 49% |
| Cl.Nc1nc(N)c2c(n1)CCc1cc(Br)ccc1-2 | 4% |
| CC(C)C(=O)NC(c1cccs1)c1cc(Cl)c2cccnc2c1O (stereo not drawn) | 91% |
| COc1cccc(Nc2nccc(NCC(O)c3ccc(C(F)(F)F)cc3)n2)c1 (stereo not drawn) | 28% |
| COc1ccc(N2CCN(CCCCNC(=O)c3ccc(/C=C/c4ccc(Cl)c(Cl)c4)cc3)CC2)c(OC)c1 | 51% |
| COc1cc(OC)cc(C(=O)N2CCOC(CCN3CCC(c4ccccc4)CC3)(c3ccc(Cl)c(Cl)c3)C2)c1 (stereo not drawn) | 61% |
| COc1cc(C(=O)N2CCN(C(C)C)CC2)ccc1CN(C)CCCN1CCN(c2cccc(Cl)c2Cl)CC1.Cl | 87% |
| O=c1cc(NCCCNCc2cccc(I)c2)[nH]c2ccccc12 | 9% |
| Cc1cc(C(=O)Nc2ccc(-c3ccccc3)cc2)no1 | 94% |
| COc1ccnc(NCCCNCc2cn(S(=O)(=O)c3ccccc3)c3ccccc23)c1 | 18% |
| O=C(Cc1c[nH]cn1)Nc1cccc(-c2ccc(-c3nc4cc(C(F)(F)F)ccc4[nH]3)cc2)c1 | 99% |
| Cc1cccc2nc(-c3ccc(-c4ccc(CN5CCCC5CN)cc4)cc3)[nH]c12.O=C(O)C(F)(F)F (stereo not drawn) | 65% |
| CC(=O)Nc1nc(C(=O)Nc2cccc(-c3cccc(-c4nc5ccccc5[nH]4)c3)c2)cs1 | 82% |
| CCCOc1ccc(CNCCCCCCNCc2ccc(OCCC)c3ccccc23)c2ccccc12.CS(=O)(=O)O | 96% |

| Structure (SMILES) | Inhibition |
| --- | --- |
| N=C(N)Nc1nc(-c2cccc(NC(=O)NCc3ccc(OC(F)(F)F)cc3)c2)cs1 | 26% |
| Cc1nnc(-c2ccc3ccccc3c2)c2cn(-c3cccc([N+](=O)[O-])c3)nc12 | 67% |
| Cn1nc(C(F)(F)F)c(-c2ccc(Br)cc2)c1NC(=O)Nc1ccc(F)cc1F | 99% |
| CCCN1CCN(c2ccccc2NS(=O)(=O)c2ccc(C(=O)Nc3ccc(Cl)cc3)cc2)CC1.O=C(O)C(F)(F)F | 9% |
| CCN(CC)CCCC(C)Nc1c2ccc(Cl)cc2nc2ccc(OC)cc12.Cl.O (stereo not drawn) | 100% |
| CC1CC(NCCCNc2cc(=O)c3ccccc3[nH]2)c2c1cc(Cl)c(Cl)c2Cl (stereo not drawn) | 70% |
| CCc1nc(N)nc(N)c1-c1ccc2c(c1)CCCC2 | 0% |
| O=C(Cc1ccc[n+]([O-])c1)Nc1cccc(-c2cccc(-c3nc4cc(C(F)(F)F)ccc4[nH]3)c2)c1 | 99% |
| O=C(Nc1ccsc1C(=O)NC1CCCCC1)c1ccc(F)cc1 | 11% |
| COC(=O)c1cccc(CNCc2ccc(-c3ccc(-c4nc5cccc(C)c5[nH]4)cc3)cc2)c1.O=C(O)C(F)(F)F | 86% |
| C[C@@H](CC1CCCCC1)NCc1cccc(NS(=O)(=O)c2ccc(O)c(-c3ccno3)c2)c1.Cl | 4% |
| CC(C)NCc1ccc(-c2ccc(-c3nc4cc(C(F)(F)F)ccc4[nH]3)s2)cc1.O=C(O)C(F)(F)F | 94% |
| O=C(/C=C/c1ccc(Cl)c(Cl)c1)NCC1CCN(Cc2ccc(O)cc2)CC1.O=C(O)C(F)(F)F | 0% |
| CC(=O)Nc1ccc(NC(=O)c2cc(-c3cc(Cl)ccc3O)n[nH]2)cc1 | 100% |
| Cc1cc(NC(=O)Nc2ccc(C(C)(C)C)cc2)c2ccccc2n1 | 57% |
| CCOc1cc(C(=O)NC2CCN(Cc3ccccc3)CC2)ccc1-c1nc2cc(Cl)c(F)cc2[nH]1 | 51% |
| CCCN(Cc1nnc(-c2ccco2)o1)C(=O)C1CCN(c2ncc(C(F)(F)F)cc2Cl)CC1 | 92% |
| CC(=O)NCCNc1nccc(N2CCc3ncnc(Nc4ccc(OCc5ccccn5)c(Cl)c4)c3C2)n1 | 99% |
| CN(C)S(=O)(=O)c1ccc(N2C(=O)C3C(C2=O)C2(c4ccccc4)C(=O)C3(c3ccccc3)C(c3ccccc3)=C2c2ccccc2)cc1 (stereo not drawn) | 63% |
| Cc1nc(C)c(-c2ccc(Oc3ccc(Cl)cc3)c(Cl)c2)c(O)c1Br | 96% |
